Source: PubChem
Coupling enz = qHTS Assay for Inhibitors of Fructose-1,6-bisphosphate Aldolase from Giardia Lamblia: Coupling assay counterscreen | actives 0.67% (n = 290,000) | coupling enzyme system counterscreen, AmpLite Red fluorescence | activity change, negative = inhibition, % at 58.2 µM, hits read low; in the data active = activity change below about -30%
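Fluorescence at 525 nm excitation and 598 nm emission measured inhibition of the coupled detection system without aldolase. Compounds (at 57.5 uM final) were preincubated 10 min at room temperature with coupling enzyme reagent before a 20 min substrate/AmpLite Red step.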
Tau ThT inhib = qHTS for Inhibitors of Tau Fibril Formation, Thioflavin T Binding. recombinant tau K18 P301L, heparin-induced fibrillization, ThT fluorescence. Potency, µM (series often up to 57.4 µM), for the others: at the top dose activity, negative = inhibition, actives largely listed as inhibitors. Microtubule-associated protein tau (Homo sapiens), P10636. actives 2.1% (n = 270,000). AID 1460, 2008; also: potency is read from the fitted curve at half-maximal effect; nearly all actives have a fitted effect of over 55% in size
Target sequence (P10636 561-689 P618L limits assumed): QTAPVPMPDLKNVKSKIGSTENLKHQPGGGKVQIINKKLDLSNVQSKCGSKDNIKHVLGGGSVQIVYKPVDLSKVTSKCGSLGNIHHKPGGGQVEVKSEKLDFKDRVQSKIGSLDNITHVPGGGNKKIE
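Using a mix of unlabeled (15 uM) and Alexa 594-labeled (0.24 uM) tau K18 P301L, heparin-triggered fibrillization over 6 hr at 37 C was scored by ThT fluorescence.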
Tau FP inhib = qHTS for Inhibitors of Tau Fibril Formation, Fluorescence Polarization | Microtubule-associated protein tau (Homo sapiens), P10636 | K18 P301L tau heparin fibrillization, Alexa594 FP, 6 h | Potency, µM (top dose mostly 57.7 µM), inactives show at the top dose activity, negative = inhibition, hits mostly inhibitors | actives 0.39% (n = 280,000) | AID 1468, 2008; also: potency is read from the fitted curve at half-maximal effect; nearly all actives have a fitted effect of over 55% in size
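Quantitative HTS format: compounds meet 15 uM recombinant K18 P301L tau and Alexa 594-tau tracer in 100 mM sodium acetate pH 7; 20 uM heparin triggers fibrillization at 37 C over 6 hr; FP gives the signal.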
G9a block = qHTS Assay for Inhibitors of Histone Lysine Methyltransferase G9a; Histone-lysine N-methyltransferase EHMT2 (Homo sapiens), Q96KQ7; G9a H3K9 monomethylation, AlphaScreen, 2 h; AID 504332, 2011; actives 8.8% (n = 350,000); Potency, µM (titrated, usually from 102 µM), without a hit: at the top dose activity, negative = inhibition, usual class: inhibitors; also: potency is read from the fitted curve at half-maximal effect; nearly all actives have a fitted effect of over 75% in size
Target sequence (Q96KQ7 913-1193 limits assumed): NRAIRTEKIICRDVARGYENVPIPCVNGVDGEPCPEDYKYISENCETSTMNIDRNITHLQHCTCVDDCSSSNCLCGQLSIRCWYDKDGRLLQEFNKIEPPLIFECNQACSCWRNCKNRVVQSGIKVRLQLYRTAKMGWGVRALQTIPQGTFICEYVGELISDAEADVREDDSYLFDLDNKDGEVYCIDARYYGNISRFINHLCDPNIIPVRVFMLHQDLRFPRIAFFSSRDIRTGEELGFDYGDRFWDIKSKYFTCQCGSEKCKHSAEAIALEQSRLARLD
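Signal arises when biotinylated H3K9 peptide, once monomethylated, bridges streptavidin donor and antibody-captured acceptor beads. Enzyme at 20 nM was preincubated 15 min with test compounds; peptide 500 nM and SAM 20 uM then reacted for 2 h.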
Tau fluor counter = Counterscreen qHTS for Inhibitors of Tau Fibril Formation, Fluorescence Polarization | tau K18 P301L Alexa594 fluorescence, heparin fibrillization | Potency, µM (series often up to 57.7 µM), for inactives: top-dose activity change, negative = decrease | actives 0.93% (n = 280,000) | AID 1463, 2008; also: potency is read from the fitted curve at half-maximal effect; nearly all actives have a fitted effect of over 55% in size
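Human tau K18 P301L (15 uM unlabeled, 0.24 uM Alexa 594-labeled) in 100 mM sodium acetate pH 7 with 20 uM heparin, 6 hr at 37 C. ThT 30 uM added, 1 hr ambient; Alexa 594 FP and total fluorescence read at 555/632 nm.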
Sfp inh = qHTS Assay for Inhibitors of Bacillus subtilis Sfp phosphopantetheinyl transferase (PPTase); Potency, µM, for inactives: largest response in the series, negative = inhibition, usual class: inhibitors; AID 1490, 2009; actives 3.5% (n = 310,000); Biochemical Sfp PPTase activity, qHTS;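 also: the enzyme is Sfp with the accession as filed and its product quenches rhodamine fluorescence; potency is read from the fitted curve at half-maximal effect; 0% = enzyme reaction without inhibitor and -100% = no enzyme wells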
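Fluorescence-quenching assay: 15 nM Sfp-PPTase preincubated 15 min at room temperature with compound, then 5 uM rhodamine-CoA and 12.5 uM BHQ-2-labelled YbbR peptide added. Fluorescence (ex 525/em 598 nm) read at start and after 30 min; difference gives rate.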
* = called active by the depositor; ? = inconclusive; . = no result given; [ ] = remark or other dose. Only some compounds are listed: those with a hit (about 11% of all), similar ones and a draw of the others. Unless noted, calls follow the shape of the dose curve; as a rule, active = well fitted curve in the direction sought with a large enough effect; inconclusive = small, poorly fitted or top-dose-only effect, or another doubt; inactive = no such curve, though single readings can be large; an effect the other way counts as inactive or inconclusive. Unless noted, % is scaled to controls: 0 for no effect and ±100 for the full control effect.

SMILES	Coupling enz	Tau ThT inhib	Tau FP inhib	G9a block	Tau fluor counter	Sfp inh
CC1(OC(=O)C2CCCC2)C(=O)C=C2C=C(c3ccsc3)N(CCc3ccccn3)C=C2C1=O (stereo not given)	-23	4µM*	?	-5%[59 µM]	-19%[11.6 µM]	-6%
CCCN(C(=O)CSc1cc(-c2ccccc2)c2ccc(OC)cc2n1)C1CCS(=O)(=O)C1 (stereo not given)	-2	?	5%	-1%	-13%	-9%
N#C/C(=C\c1ccc(O)c(O)c1)C(=O)c1ccc(O)c(O)c1	.	?	0%	2.2µM*	-25%	.
Cc1cc(C)c2[nH]c(C(=O)Nc3ccc4c(c3)OCO4)cc2c1	-12	?	?	18µM*	?	-22%
CCOc1ccc(/C=N/n2c(C3CCCCC3)n[nH]c2=S)cc1	1	.	.	28µM*	.	?
Cc1ccc(N=C2CSC(=O)N2)cc1	1	10%	14%	0%	9%	12%
c1ccc(-c2ccc(-c3nccc4ccccc34)[nH]2)cc1	-1	?	5%	?	?	50µM*
COc1ccc(N2CCN(C(=O)c3c(C)oc4ncn(CC(C)C)c(=O)c34)CC2)cc1	.	-9%	6%	?	-6%	.
COc1cc(C)ccc1OCCn1c(-c2ccc(Cl)cc2)nc2ccccc2c1=O	.	2%	-5%	-20%[59 µM]	-9%	.
C#CCCOC(=O)N1C2=NC(C(=O)OC)=C(C(=O)OC)[C@@H]3Nc4ccccc4[C@]23C[C@H]1C(=O)OC	1	1%[11.5 µM]	-8%[11.6 µM]	.	-2%[11.6 µM]	9%
O=C1NC(=S)N/C1=C/c1cccc([N+](=O)[O-])c1	-1	?	2%	-4%	-16%	11%
COc1ccc(C2CC(c3cccs3)=NN2c2nc(-c3ccccc3)cs2)cc1OC (stereo not given)	1	-2%	12%	?	-27%	45µM*
COc1ccc(NC(=O)c2ccc(-c3ccc(C(C)=O)cc3)o2)cn1	.	.	.	1.6µM*	.	.
CN(C)C(=O)c1ccc(-c2cncnc2NCc2cccs2)cc1	0	-9%	-7%	.	-7%	50µM*
CN(C(=O)c1ccc(S(=O)(=O)c2cccc(Cl)c2)c([N+](=O)[O-])c1)C1CCCCC1	-2	?	17%	32µM*	-28%	7%
Cc1ccccc1N1C(=O)C(Cl)=C(N2CCCCCC2)C1=O	3	?	?	134%	-25%	-26%
Cn1nnc2c(N3CCN(c4ccc(F)cc4)CC3)ncnc21	.	?	-2%	-27%[59 µM]	-9%	.
O=S(=O)(c1ccccc1)c1nc(-c2ccco2)oc1N1CCCCC1	4	.	.	?	.	8%
Cc1ccc(-c2nn(-c3ccccc3)cc2/C=N/n2c(-c3ccncc3)n[nH]c2=S)cc1	-1	1%	0%	?	-24%	19%
CCCn1cc(SCC(=O)Nc2ccc3c(c2)OCO3)c2ccccc21	-3	?	2%	?	?	10%
Cc1ccc(C(=O)Nc2nc3c(s2)CCCC3)o1	-4	?	8%	56µM*	-8%	-10%
COc1ccc(CCNC(=O)CSc2ccc(-c3ccco3)nn2)cc1OC	-1	-25%	2%	45µM*	-8%	?
CCOC(=O)c1cccc(NC(=O)CCS(=O)(=O)c2ccc3c(c2)CCN3C(=O)CC)c1	.	-10%	-12%	11µM*	-5%	.
Cc1ccc(OCC(=O)NNC(=O)CCc2ccccc2)c(Br)c1	2	.	.	-4%	.	6%
N#C/C(=C\c1ccc(-c2ccccc2Cl)o1)C(=O)Nc1nc2ccccc2s1	-1	3.5µM*	13%	10%[59 µM]	-5%	13%
CCN(CC)c1ccc(N=Cc2c(C)[nH]c3ccccc23)cc1	-18	8.9µM*	?	14µM*	?	50µM*
